Source: ChEMBL document CHEMBL3988442, “University of Dundee, Small-Polar-MMV Screening Library” (2021)

molecular target: T1, Tyrosyl-tRNA synthetase, putative (Trypanosoma cruzi (strain CL Brener)) (UniProt Q4DSP6); experiment: Trypanosoma cruzi tyrosyl tRNA synthetase (TcYRS) _High Tyrosine SOP; type: functional; set-up: scale not given: in the data most compounds retested in dose-response had high values; conditions: 30 µM
T1 sequence (whole entry): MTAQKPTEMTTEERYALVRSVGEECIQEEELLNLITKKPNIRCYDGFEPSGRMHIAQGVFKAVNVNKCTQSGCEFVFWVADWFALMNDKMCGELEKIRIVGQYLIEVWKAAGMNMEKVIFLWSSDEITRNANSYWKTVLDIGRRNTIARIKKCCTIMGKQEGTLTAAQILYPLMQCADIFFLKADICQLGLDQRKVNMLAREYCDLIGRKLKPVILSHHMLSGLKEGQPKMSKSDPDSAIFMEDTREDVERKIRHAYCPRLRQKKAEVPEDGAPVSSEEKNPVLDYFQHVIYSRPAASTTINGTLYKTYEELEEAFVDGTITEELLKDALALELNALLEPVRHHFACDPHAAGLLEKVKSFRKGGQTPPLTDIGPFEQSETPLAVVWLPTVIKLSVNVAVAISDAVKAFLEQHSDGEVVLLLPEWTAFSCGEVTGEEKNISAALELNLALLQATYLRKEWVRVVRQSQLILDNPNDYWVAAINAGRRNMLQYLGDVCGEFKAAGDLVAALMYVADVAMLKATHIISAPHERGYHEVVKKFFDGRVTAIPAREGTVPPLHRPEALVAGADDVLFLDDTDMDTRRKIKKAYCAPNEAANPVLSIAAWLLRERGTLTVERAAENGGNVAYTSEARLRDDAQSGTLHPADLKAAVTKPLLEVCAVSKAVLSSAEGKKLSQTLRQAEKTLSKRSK

In order of rising Percent Effect:
1. CN(C)C(=O)CN1CCC2(CCN(Cc3nccs3)CC2)C1=O  -12.5%
2. CCc1noc(C(C)N2CCN(Cc3nc(C)c(C)o3)CC2)n1 (stereo not given)  -5.39%
3. Cc1ccc(N2CC3(COCCN(Cc4cccnc4)C3)OCC2=O)s1 (stereo not given)  -2.12%
4. Cn1nnc2c1C(COCC1CC1)CN(C(=O)Cc1ccsc1)C2 (stereo not given)  -1.06%
5. Fc1ccc(OCCCN2CCOC(Cn3cncn3)C2)cc1 (stereo not given)  0%
6. CS(=O)(=O)N1CCCCCC1C1CCN(c2ncccc2C#N)CC1 (stereo not given)  0.49%
7. CS(=O)(=O)NCCCN1CCCCC1c1cc2ccccc2[nH]1 (stereo not given)  1.48%
8. O=C(c1ccsc1)N1CC[C@H]2C[C@@H](c3nnc(C4CC4)o3)O[C@@H]2C1  2.12%
9. CCC1=N[C@@]2(CC[C@@H]3CN(Cc4ccc(Cl)cc4)C[C@@H]32)C(=O)N1  2.16%
10. NC(=O)Nc1cccc(Oc2ccccn2)c1  3.19%
11. Fc1cccc(CN2CCC(c3n[nH]c4ncccc34)CC2)c1F  3.23%
12. CC(C)CN1Cc2c(C(=O)N(C)C)ncn2-c2ccccc2S1(=O)=O  3.24%
13. CCc1nnc2n1CCN(C(=O)C(C)COCc1ccccc1)C2 (stereo not given)  3.45%
14. CS(=O)(=O)CCC(=O)NC1(c2cccc(Br)c2)CC1  3.7%
15. O=C(C1CC(=O)N(C2CCCC2)C1)N1CCN(CCn2cccc2)CC1 (stereo not given)  3.83%
16. Cc1ccc(CN(Cc2ccccn2)C2CC(C)(C)NC(C)(C)C2)s1  4.3%
17. Cc1c(C2CCCN(C(=O)C3CC3)C2)n2c(nc1=O)CCC2 (stereo not given)  4.3%
18. CCn1cc(CN2CCCn3nc(CCC(=O)NCCO)cc3C2)cn1  4.3%
19. CC(C)c1nccn1CCCNC(=O)c1ccc(-c2cncnc2)nc1  4.92%
20. CC(NC(=O)NCCCO)c1ccc2c(c1)OCCO2 (stereo not given)  4.95%
21. CC(C)N1CCC(Cc2cncc(-c3ccccc3C(=O)O)n2)CC1  5.32%
22. Cc1noc(C)c1CN1CC[C@@H](OCC2CC2)[C@@H](Cc2ccccc2)C1  5.32%
23. CN(C)CC1(O)CCN(S(=O)(=O)c2ccc(F)cc2)C1 (stereo not given)  5.38%
24. Cc1nc(C)n(CC2CN(Cc3cccc(C(N)=O)c3)CCO2)n1 (stereo not given)  5.94%
25. CCn1c(CN2CCCN(C(=O)OC)CC2)nc2c(F)cccc21  6.37%
26. c1cnn(Cc2nnc(C3CCN(C4CCOCC4)CC3)n2C2CC2)c1  7.1%
27. NC(=O)C1CCN(Cc2cccc(NC(=O)c3ccsc3)c2)CC1  7.1%
28. COc1ccc(C2=CCN(C(=O)CN(C)CC(C)C#N)CC2)cc1 (stereo not given)  7.39%
29. Cc1ccc(CC2CCCN2CC(=O)NCc2ccccn2)cc1 (stereo not given)  7.45%
30. Cc1nc(CN2CCN(CC(=O)Nc3c(C)cccc3C)CC2)no1  7.62%
31. CCCC1CCCN(Cc2csc(-c3cnn(C)c3)n2)CC1 (stereo not given)  8.33%
32. CCn1cnnc1CNC(=O)N1CCN(Cc2ccccc2)CC1  8.57%
33. CC(NC(=O)Cn1cccn1)c1ccc2c(c1)OCCCO2 (stereo not given)  8.74%
34. Cc1nc(C)n(CC2CN(Cc3cccnc3)CCO2)n1 (stereo not given)  9.36%
35. CCc1noc(CN2CCCC2c2noc(C3CC3)n2)n1 (stereo not given)  9.36%
36. CCN(Cc1nc2c(cnn2C)c(=O)[nH]1)c1ccc(OC)c(OC)c1  9.38%
37. COc1c(CNCC(O)c2cccc(F)c2)c(C(C)C)nn1C (stereo not given)  9.52%
38. NC(=O)C1(c2cnccn2)CCCN1Cc1cc2ccccc2o1 (stereo not given)  9.68%
39. O=C(CCc1cscn1)N1CCCC1c1noc(C2CC2)n1 (stereo not given)  12.3%
40. Fc1ccc2[nH]c(C3CCCN3CCc3ccccn3)nc2c1 (stereo not given)  13.5%
